# Test results: PubChem BioAssay (NCATS)
# Inconclusive results are not listed. Where a call stands in place of a potency, no number is given. Active and inactive are the calls of the source. The call rests on the fitted dose curve; in most records, active means well fitted inhibition curve with a large enough effect; inconclusive means small, poorly fitted or top-dose-only effect; inactive means flat fitted curve, though single readings scatter.
# Test system: MCC-26
# Assay: qHTS assay to identify novel small-molecules to repurpose for Merkel cell carcinoma treatment (AID 1296009); further: nearly all actives have a fitted effect of over 60% in size
# Conditions: MCC and control cell lines, CellTiter-Glo viability, 72 h; series mostly up to 46 µM
# From the text: MCC is a rare and aggressive neuroendocrine skin cancer with limited treatment options. Approximately 80% of MCCs have the Merkel cell polyomavirus (MCPyV) DNA integrated into the host genome (virus-positive: VP-MCC) and viral oncogenes drive oncogenesis. The remaining MCCs are virus-negative (VN-MCC) and are caused by UV mutagenesis. To identify novel treatments for VP-MCC and/or VN-MCC we screened three VP-MCC cell lines (WAGA, MKL-1, MKL-2), three VN-MCC cell lines (MCC-13, MCC-26, UISO), and four immortalized, non-transformed control cell lines (HaCaT, HEK293T, CRL7250, NIH-3T3) against ~2,400 compounds in the NCGC Pharmaceutical Collection (NPC) and ~1,900 compounds in the Mechanism Interrogation PlatE (MiPE). Using cell viability as a readout (CellTiter-Glo assay) we found both overlapping and distinct drugs that can be repurposed for the treatment of VP-MCC and VN-MCC.
# A high-throughput screen was conducted in 1536-well white flat bottom plates (Corning) on a Kalypsys robotic system. Cell lines WAGA, MKL-1, MKL-2, MCC-13, MCC-26, UISO, HaCaT, HEK293T, CRL7250, and NIH-3T3 were screened against 2 small molecule annotated drug libraries NPC and MIPE in dose response (8 and 11 pt. respectively) measuring cell viability after 72 hours of incubation. […] A 1,536 pintool (Kalypsys) was used to transfer 23 nL of compound in DMSO to the 1,536-well assay plates. After 72 hr incubation at 37 degree celsius, 2.5 uL of CellTiter-Glo (Promega) was dispensed into each well using a BiorapTR. Plates were incubated at room temperature for 10 min, transferred to a ViewLux (PerkinElmer) and the luminescence was recorded using an exposure time of 2 seconds. Relative luminescence units (RLUs) were normalized to in-plate controls (no cells as a positive (cytotoxicity) control, DMSO as negative control) and the normalized data was processed using NCATS in-house software.
# Potency means the concentration at half of the fitted maximal effect.
row,SMILES,Potency
1,CCCCC(CC)CN1CN(CC(CC)CCCC)CC(C)(N)C1 (stereo not given),inactive
2,COc1ccccc1N1CCN(CCCCNC(=O)c2ccc(-c3ccc(C(C)=O)cc3)cc2)CC1,inactive
3,CC(=O)O[C@H]1C[C@@H]2CC[C@@H]3[C@H](CC[C@@]4(C)[C@H]3C[C@H]([N+]3(C)CCCCC3)[C@@H]4OC(C)=O)[C@@]2(C)C[C@@H]1N1CCCCC1,inactive
4,Cc1c(-c2ccccc2)oc2c(C(=O)OCCN3CCCCC3)cccc2c1=O,inactive
5,FC1(F)C(F)(F)C(F)(F)C2(F)C(F)(F)C(F)(F)C(F)(F)C(F)(F)C2(F)C1(F)F (stereo not given),inactive
6,CCN(CC)CCOc1ccccc1C(=O)CCc1ccccc1,inactive
7,C=C[C@@]1(C)CC(=O)[C@]2(O)[C@@]3(C)[C@@H](O)CCC(C)(C)[C@@H]3[C@H](O)[C@H](OC(C)=O)[C@@]2(C)O1,inactive
8,C#C[C@]1(O)CC[C@H]2[C@@H]3CCC4=Cc5oncc5C[C@]4(C)[C@H]3CC[C@@]21C,inactive
9,Cc1ccc(-c2ncc(Cl)cc2-c2ccc(S(C)(=O)=O)cc2)cn1,inactive
10,NCCNC(=O)c1ccc(Cl)cn1,inactive
11,Cc1cc(NS(=O)(=O)c2ccc(N)cc2)nc(C)n1,inactive
12,CC(=O)O[C@]1(C(C)=O)CC[C@H]2[C@@H]3C=C(C)C4=CC(=O)CC[C@]4(C)[C@H]3CC[C@@]21C,inactive
13,CC(C)=CCOc1ccc(/C=C/C(=O)c2ccc(OCC=C(C)C)cc2OCC(=O)O)cc1,inactive
14,O=S(=O)(O)c1ccc(O)cc1,inactive
15,Cc1cccc(C)c1NC(=O)c1ccccc1C(=O)O,inactive
16,Cc1cc(-c2ccccc2)nnc1NCCN1CCOCC1,inactive
17,CC(C)(C)NCC(O)COc1cccc2c1C[C@H](O)[C@H](O)C2 (stereo not given in full),inactive
18,O=C(CCCN1CC=C(n2c(=O)[nH]c3ccccc32)CC1)c1ccc(F)cc1,inactive
19,CC(C)(C)NC[C@H](O)COc1nsnc1N1CCOCC1,inactive
20,COc1ccc(CN(CCN(C)C)c2ncccn2)cc1,inactive

row,SMILES,Potency
1,C#C[C@]1(O)CC[C@H]2[C@@H]3[C@H](C)CC4=C(CCC(=O)C4)[C@H]3CC[C@@]21C,inactive
2,Oc1ccccc1C=NCc1ccccc1,inactive
3,COP(=O)(OC)OC(c1ccc(Cl)cc1)P(=O)(OC)OC (stereo not given),inactive
4,CCCCCCCCCCC[C@@H](C[C@@H]1OC(=O)[C@H]1CCCCCC)OC(=O)[C@H](CC(C)C)NC=O,inactive
5,Cc1ccc(S(=O)(=O)NC(=O)NC2CCCC2)cc1,inactive
6,OC(C#CCN1CCCC1)(c1ccccc1)c1ccccc1,inactive
7,O=C(Nc1cccc(C2=NCCN2)c1)Nc1cccc(C2=NCCN2)c1,inactive
8,NC(=S)N/N=C/c1cccnc1,inactive
9,CC(C)Cn1cnc2c1c(=O)n(C)c(=O)n2C,inactive
10,CC(C)Nc1cccnc1N1CCN(C(=O)c2cc3cc(NS(C)(=O)=O)ccc3[nH]2)CC1,inactive
11,Nc1nc(Cl)nc2c1ncn2[C@@H]1O[C@H](CO)[C@@H](O)[C@@H]1F,3.76 µM (active)
12,CN1CCN(c2c(F)cc3c(=O)c(C(=O)O)cn4c3c2SCC4)CC1,inactive
13,O=C(Nc1ccc([N+](=O)[O-])cc1)Nc1ccc([N+](=O)[O-])cc1,inactive
14,CCN(CC)CCOc1ccc2c(c1)C(=O)c1cc(OCCN(CC)CC)ccc1-2,inactive
15,OCCOCCN1CCN(C2=Nc3ccccc3Sc3ccccc32)CC1,inactive
16,NC(N)=NN=C(/C=C/c1ccc([N+](=O)[O-])o1)/C=C/c1ccc([N+](=O)[O-])o1,2.66 µM (active)
17,CCCCC(CC)COC(=O)c1ccc(N(C)C)cc1 (stereo not given),inactive
18,CCOC(=O)Nc1ccc2c(c1)N(C(=O)CCN1CCOCC1)c1ccccc1S2,inactive
19,CN(C)CCOC(=O)C(c1ccccc1)C1(O)CCCC1 (stereo not given),inactive
20,O=C(O)CCC(=O)Nc1ccc(S(=O)(=O)Nc2nccs2)cc1,inactive
